This note sets out measurements from PubChem BioAssay AID602195 (The Scripps Research Institute Molecular Screening Center, 2012).

The structures appear in SMILES notation. The campaign covered roughly 1,600 compounds. About 430 (27%) were called active. Cut-off read from the data, not from the text of the source: active = inhibition above about 29%; inactive = the rest. These entries were drawn from the full list.

In this experiment the target is Melanocortin receptor 4 (Homo sapiens) (UniProt P32245). Description: MC4R cAMP antagonists, retest, confirmation, cell-based, TR-FRET (AID 602195).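 Note: 0% = agonist stimulated wells alone and 100% = agonist stimulated wells plus saturating reference antagonist.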 The note with it: MC4R-expressing cells, MTII-stimulated cAMP, at 6.5 µM, hits give high values.
Melanocortin receptor 4 (Homo sapiens), sequence (P32245 whole entry, looked up): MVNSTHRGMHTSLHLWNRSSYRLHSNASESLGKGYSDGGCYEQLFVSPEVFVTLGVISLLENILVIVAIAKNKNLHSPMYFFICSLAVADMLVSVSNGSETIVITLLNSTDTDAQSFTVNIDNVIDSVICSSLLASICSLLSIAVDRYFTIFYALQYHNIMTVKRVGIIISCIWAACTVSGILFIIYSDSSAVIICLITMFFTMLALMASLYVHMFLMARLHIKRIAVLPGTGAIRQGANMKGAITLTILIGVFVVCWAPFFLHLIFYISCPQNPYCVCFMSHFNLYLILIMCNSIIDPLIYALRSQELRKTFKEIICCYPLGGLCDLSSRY
As to `O=C1/C(=C\c2ccc([N+](=O)[O-])cc2)CS(=O)(=O)C/C1=C/c1ccc([N+](=O)[O-])cc1`, the inhibition was 31.9% (active).
On to `Cc1ccc(Sc2ccc(NC(=O)c3ccc(F)cc3)cc2C#N)cc1`, for which the inhibition is 24.9% (inactive).
With `Cc1ccc(NC(=O)COC(=O)CNC(=O)c2ccc(Cl)cc2Cl)cc1S(=O)(=O)N1CCOCC1`, the inhibition is 13.7% (inactive).
In the case of `N#C/C=C1\Sc2ccccc2C(=O)N1CC(=O)N1CCN(S(=O)(=O)c2ccccc2)CC1`, the inhibition is 3.29% (inactive).
As to `CCOC(=O)c1c(NC(=O)CCl)sc(C(=O)N(CC)CC)c1C`, the inhibition is 44.7% (active).
The same measure for `O=C(Nc1ccccc1Cl)/C(Cl)=C(\Cl)S(=O)c1ccccc1` (centres undefined): -8.38% (inactive).
For `COc1ccc(C(C[N+](=O)[O-])n2nc(C)cc2C)cc1` (centres undefined) the value was -13.7% (inactive).
For `O=C(Nc1nnc(Cc2ccc(Cl)cc2)s1)c1cccnc1` the value was -6.82% (inactive).
In the case of `COc1ccc(Oc2c(Cl)cnn(-c3ccccc3)c2=O)cc1`, the inhibition was 72.2% (active).
The same measure for `O=C(NCC1CCN(Cc2ccccc2Cl)CC1)Nc1cccc(Cl)c1`: -1.08% (inactive).
For `N#Cc1c(-c2cccs2)nc(SCC(=O)c2ccc(Br)cc2)[nH]c1=O` the value was 19.2% (inactive).
For `Cc1ccc(NS(=O)(=O)c2ccc(C)c(NC(=O)COc3ccc4ccccc4c3)c2)c(C)c1` the value was 0.85% (inactive); for `COc1ccc2oc(N)c(C=O)c(=O)c2c1`, -15.9% (inactive); for `CCCCOC(=O)CNc1nnc(SCC(=O)OCC)[nH]c1=O`, 44.4% (active).
With `CN(C)C(CNC(=O)CCCOc1ccccc1)c1ccco1` (centres undefined), the inhibition was -4.52% (inactive).
Consider `Cc1cccc(OCC(O)Cn2c(N3CCCCC3)nc3c2c(=O)[nH]c(=O)n3C)c1` (centres undefined), for which the inhibition is -4.42% (inactive).
With `CC1(C)C(c2cccs2)=[N+]([O-])C2(CCCCC2=O)N1O` (centres undefined), the inhibition was -17.8% (inactive).
For `O=C(NCCc1c[nH]c2ccccc12)c1cccc(Br)c1` the value was 3.64% (inactive); for `CCOC(=O)c1cc(C)nc(S(C)(=O)=O)c1C#N`, 29.6% (active).
For `COc1ccc(C(C)C)cc1S(=O)(=O)Nc1ncn[nH]1` the value was 5.25% (inactive); for `Cc1ccc(S(=O)(=O)N(C)CC(=O)OCC(=O)Nc2ccccc2)cc1`, 38.5% (active); for `Cc1ccc(-c2nnc(CN3CCN(C)CC3)o2)cc1`, 7.87% (inactive).
Consider `COc1ccc(/C=N/OCC(=O)N(Cc2ccccc2)c2ccccc2C(=O)O)cc1`, for which the inhibition was 1.15% (inactive).
The same measure for `Cc1ccccc1-c1n[nH]c(=S)n1/N=C/c1ccc(-c2ccccc2Br)o1`: 0.08% (inactive).
The same measure for `COc1cccc(OC)c1C(=O)Nc1c(C(=O)N2CCN(c3ccccn3)CC2)oc2ccccc12`: -8.35% (inactive); for `O=C(OCC(=O)N1CCCCCC1)c1cnc(Cl)c(Cl)c1`: 35.9% (active); for `COC(=O)[C@H](Cc1ccccc1)NC(=O)[C@@H]1C[C@H]1[C@@H](NC(=O)OCc1ccccc1)c1ccccc1`: 62.1% (active).
For `CC(C)Oc1c(Br)cc(Br)cc1/C=N/NC(N)=S` the value was 25.2% (inactive); for `COc1ccc(Cl)cc1-c1cc(C(=O)Nc2cc(OC)c(OC)c(OC)c2)[nH]n1`, -21.1% (inactive); for `Cc1ccc(NC(=O)C(C)OC(=O)Cc2c[nH]c3ccccc23)cc1S(=O)(=O)N1CCOCC1` (centres undefined), 5.56% (inactive).
Take `CC1(C)Cc2ccccc2-c2[nH]c(=S)[nH]c(=O)c21`: the inhibition is 36.1% (active).
For `O=C(NC1=CC(=O)c2ccccc2C1=O)c1ccccc1` the value was 15.8% (inactive).
The same measure for `Cc1nc2ccccc2c(=O)n1NC(=O)c1ccc(Cl)c([N+](=O)[O-])c1`: 44.2% (active).
In the case of `Cc1ccc(C(C(=O)NCC2CCCO2)N(C(=O)c2snc(C(N)=O)c2N)c2ccc(C(C)C)cc2)o1` (centres undefined), the inhibition is 10.5% (inactive).
For `O=C(COC(=O)c1c2c(nc3ccccc13)CCCC2)c1ccc(Br)s1` the value was 13.6% (inactive); for `O=C(Nc1nccs1)c1cc(S(=O)(=O)N2CCOCC2)c(Cl)cc1Cl`, 38.2% (active); for `COC(=O)c1sc(-c2ccc(C(C)(C)C)cc2)cc1NC(=O)/C=C/C(=O)O`, -6.9% (inactive).
The same measure for `CCOC(=O)C(C)n1cnc2sc(C)c(C)c2c1=O` (centres undefined): 5.44% (inactive); for `O=C(c1ccc2c(c1)N(Cc1ccc(F)cc1)C(=O)c1ccccc1S2(=O)=O)N1CCN(c2ccccn2)CC1`: -2.23% (inactive); for `CCCC(C(=O)n1nc(C)cc1C)C(NS(=O)(=O)c1ccc(C)cc1)c1ccccc1` (centres undefined): 13.1% (inactive).
The same measure for `Cc1ccc(S(=O)(=O)CCC(=O)OCC(=O)N(C)Cc2ccccc2)cc1`: 7.91% (inactive); for `O=C(Nc1ccc(F)c([N+](=O)[O-])c1)C1CC(=O)N(Cc2ccccc2)C1` (centres undefined): 42.5% (active); for `Cc1nnc(N/N=C/C2CC=CCC2)[nH]c1=O` (centres undefined): 2.83% (inactive).
Turning to `COc1ccc(-c2nc3n(c(=O)c2C#N)CCS3)c(OC)c1`, the inhibition is -26.2% (inactive).
The same measure for `COc1ccc(CCNC(=O)COC(=O)c2cnc(Cl)c(Cl)c2)cc1`: 36.7% (active).
The same measure for `O=C(O)CCn1cc(/C=C/C(=O)c2ccc(Cl)cc2)c(-c2cccc(Br)c2)n1`: 13.2% (inactive); for `C=Cn1c(C(=O)O)ccc1-c1ccc(OC)cc1`: -8.3% (inactive); for `Cc1ccc(NC(=O)c2c(NC(=O)CCC(=O)O)sc3c2CCCCC3)cc1`: 1.41% (inactive).
In the case of `COc1ccccc1N(CC(=O)N/N=C(\C)c1ccccc1O)S(=O)(=O)c1ccc(C)cc1`, the inhibition was 11.1% (inactive).
The same measure for `Cc1c(CCC(=O)O)c(=O)oc2cc(OCc3ccc(Br)cc3)ccc12`: -0.06% (inactive); for `C#Cc1cc(N2CCN(C(=O)c3ccoc3)CC2)n2nc(-c3cccc(Cl)c3)cc2n1`: 36.4% (active); for `O=C(CSc1nc2ccc(Nc3nc(N4CCOCC4)nc(N4CCOCC4)n3)cc2s1)NCc1ccco1`: -2.81% (inactive).
For `CC(=O)Nc1ccc(Sc2ccccc2C(=O)N2CCCC2)cn1` the value was -13.6% (inactive); for `Cc1ccc(CSc2nnc(-c3cnccn3)n2C)cc1`, 10.6% (inactive).

The term inhibition denotes the relative decrease from the control value, in per cent.
